PfGluPho inh = PfG6PD (Plasmodium falciparum) enzyme inhibition; PfGluPho enzyme, NADPH resazurin-diaphorase fluorescence; inhibition, % at 20 µM; 350,000 tested, 0.78% active; AID 504690;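 active = inhibition reaching at least a set limit at 20 µM in the primary screen, cut at about 59% in these data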;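 note: 0% = DMSO wells with substrate and 100% = DMSO wells lacking glucose-6-phosphate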
PRMT1 FP inh = blocks human protein arginine methyltransferase 1; Q99873; recombinant PRMT1, activity-based probe fluorescence polarization; inhibition, % at 2.79 µM; 370,000 tested, 1.3% active;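 active = inhibition above about 21% made by adding two undisclosed values, limit read from the data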
MBD2 inh = MBD2-methylated oligo binding inhibition; Q9UBB5; TR-FRET, MBD2 binding to methylated oligonucleotide; inhibition, % at 4.4 µM; 370,000 tested, 0.31% active; AID 686964; in the data active = inhibition above about 13%
PfM18AAP inh-1 = blocks P. falciparum M18 aspartyl aminopeptidase; 290,000 tested, 1.2% active; recombinant PfM18AAP, H-Glu-NHMec fluorogenic cleavage; inhibition, % at 7.35 µM;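 active = inhibition above the campaign mean inhibition over all tested compounds plus 3 SD, cut at about 28% in these data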;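 note: 0% = plate median of test compound wells and 100% = 2 mM ZnCl2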
UHRF1 binding = blocks human UHRF1 binding to methylated DNA; UHRF1 binding to methylated oligo, TR-FRET; inhibition, % at 4.4 µM; 370,000 tested, 0.75% active; in the data active = inhibition above about 21%;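 note: UHRF1 SRA domain binding a hemimethylated CpG hairpin DNA probe; 0% = median of test compound wells and 100% = reference inhibitor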
Target sequence (Q96T88 whole entry, looked up, the tested form may be a part): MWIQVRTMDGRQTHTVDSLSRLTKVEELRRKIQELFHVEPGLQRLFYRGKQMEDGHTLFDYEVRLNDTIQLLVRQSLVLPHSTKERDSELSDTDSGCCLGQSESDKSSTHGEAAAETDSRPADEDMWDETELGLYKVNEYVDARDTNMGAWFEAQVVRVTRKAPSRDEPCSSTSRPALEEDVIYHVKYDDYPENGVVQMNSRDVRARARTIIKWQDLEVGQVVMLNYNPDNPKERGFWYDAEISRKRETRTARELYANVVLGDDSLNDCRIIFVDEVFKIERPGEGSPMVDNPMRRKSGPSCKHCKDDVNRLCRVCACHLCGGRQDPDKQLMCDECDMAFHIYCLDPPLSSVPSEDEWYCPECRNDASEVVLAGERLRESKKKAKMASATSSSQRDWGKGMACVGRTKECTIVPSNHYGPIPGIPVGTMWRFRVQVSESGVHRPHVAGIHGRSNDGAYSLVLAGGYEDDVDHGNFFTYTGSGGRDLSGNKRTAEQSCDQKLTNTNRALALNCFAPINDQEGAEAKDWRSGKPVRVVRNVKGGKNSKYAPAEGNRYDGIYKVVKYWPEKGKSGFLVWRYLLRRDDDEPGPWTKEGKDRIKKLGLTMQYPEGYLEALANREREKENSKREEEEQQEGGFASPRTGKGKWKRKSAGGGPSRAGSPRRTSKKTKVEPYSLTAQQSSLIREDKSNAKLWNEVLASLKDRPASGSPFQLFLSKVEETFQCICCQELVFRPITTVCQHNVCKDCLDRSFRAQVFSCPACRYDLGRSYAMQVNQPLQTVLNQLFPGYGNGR
PfM18AAP inh-2 = PfM18AAP inhibition, confirmation. shares compounds with PfM18AAP inh-1. recombinant PfM18AAP, H-Glu-NHMec fluorogenic cleavage. inhibition, % at 7.35 µM. 2,400 tested, 28% active. AID 2170;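 active = mean inhibition over replicate wells above the hit cutoff set for the earlier primary screen, cut at about 29% in these data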;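 note: 0% = median of test compound wells and 100% = 2 mM ZnCl2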
CTSL1 confirm = Cathepsin L (human) inhibition, confirmation; shares compounds with PfM18AAP inh-1; purified cathepsin L1, Z-Leu-Arg-MCA fluorescence; inhibition, % at 5.96 µM; 2,400 tested, under 10 active;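 active = average inhibition across replicates above the hit cutoff set in the earlier primary screen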;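 note: 0% = median of test compound wells and 100% = Z-Phe-Ala-diazomethylketone 1 µM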
Active calls of the source: *; . = no result given. Sampled rows, rich in hits. Any-hit rate of the full collection: about 3.3%.

SMILES | PfGluPho inh | PRMT1 FP inh | MBD2 inh | PfM18AAP inh-1 | UHRF1 binding | PfM18AAP inh-2 | CTSL1 confirm
CCCCCCCCN1C(=O)[C@H](CC(=O)NCCc2ccccc2OC)C[C@@]2(C(=O)OCC)CCCC=C12 | . | -6.5 | -1.2 | . | -1.8 | . | .
CCN(C(=O)Cn1nnc(-c2ccncc2)n1)c1ccccc1 | . | -3.7 | 5.5 | . | 2.3 | . | .
Cc1cc(OCC(=O)Nn2cnnc2)ccc1Br | -20.0 | . | . | 55.9* | . | 59.1* | -7.4
C[C@@H]1C=CCCO[C@]12C(=O)N(CC1CC1)c1cccc(Br)c12 | . | -4.4 | -3.2 | . | -0.4 | . | .
Oc1cccc(/C=N/N2CCCCC2)c1O | -12.7 | 6.7 | -4.2 | 44.7* | -0.5 | 21.5 | -3.1
N#Cc1c(NC(=O)CSc2ncn[nH]2)sc2c1CCCCC2 | -28.3 | 0.2 | -5.2 | 32.0* | 1.4 | -31.4 | 1.8
O=C(CCCn1c(SCC(=O)NC2CCCCC2)nc2ccccc2c1=O)NCC1CCCO1 (stereo not drawn) | -26.0 | 0.8 | 0.8 | 4.1 | 4.1 | . | .
CCN(CC)c1ccc(N=Cc2ccccc2[N+](=O)[O-])cc1 | 56.2 | 20.0 | -8.9 | 19.8 | -4.2 | . | .
Cc1ccc(C(=O)NN2CCOCC2)cc1[N+](=O)[O-] | 5.2 | 2.0 | 0.9 | -2.5 | 2.6 | . | .
COCC(=O)Nc1ccccc1-c1ccccc1 | 5.5 | -4.5 | -4.6 | 9.9 | 0.8 | . | .
Cc1nc(/C(=N/O)C(N)=O)cs1 | -2.9 | -2.5 | 4.8 | 47.6* | 2.8 | 38.0* | -1.2
COc1cc(/C=N/Nc2nc3ccccc3o2)cc(OC)c1O | 34.3 | 10.8 | -1.9 | 42.8* | -0.9 | 22.6 | 4.4
COC(=O)C1=C(C(=O)c2ccccc2)C(c2cccs2)n2nnnc2N1 (stereo not drawn) | 1.5 | 6.5 | 0.1 | 55.3* | 2.1 | -29.1 | -3.2
COC(=O)Cc1c([C@H](C)[C@@H](OC)c2ccccc2Br)nnn1Cc1ccccc1 | . | -0.4 | 1.2 | . | 1.5 | . | .
CS(=O)(=O)Cc1ccc(C(=O)NNC(=O)c2cc(-c3ccccc3)n[nH]2)cc1 | 1.1 | -2.2 | -0.9 | . | -1.7 | . | .
O=C(O)Cn1cnc2c(=S)nc[nH]c21 | 19.2 | 2.8 | -5.3 | 57.3* | -0.4 | -4.2 | 3.0
Cc1cccc(-n2c(CNC(=O)Cc3ccccc3)n[nH]c2=S)c1 | 38.0 | -2.9 | -0.3 | 38.1* | -0.7 | 2.3 | 0.9
Cc1ccc(-n2c(O)c(/C=N/c3ncn[nH]3)c3ccccc3c2=O)cc1 | 5.9 | -0.6 | -1.9 | 37.2* | -3.6 | -15.6 | 6.4
Cc1ccc(OC2CCN(C(=O)[C@H]3O[C@@H](n4cnc5c(N)ncnc54)[C@H](O)[C@@H]3O)CC2)cc1 | . | 8.5 | 2.7 | . | 2.6 | . | .
COc1ccc2c(CC(=O)N3CCN(S(=O)(=O)c4cccs4)CC3)coc2c1 | -8.4 | -2.1 | -5.8 | -1.2 | 5.2 | . | .
O=C(N/N=C/c1ccc(O)c(O)c1O)/C(=C/c1ccc([N+](=O)[O-])cc1)NC(=O)c1ccccc1 | 83.8* | 24.4* | -7.8 | 54.0* | -9.0 | 33.9* | -2.2
O=[N+]([O-])c1ccc(N/N=C/c2cccc(O)c2O)c(S(=O)(=O)N2CCOCC2)c1 | -12.0 | 18.0 | -8.5 | 41.8* | -1.4 | 38.2* | 0.3
Cc1cc(=O)[nH]c(SCC(=O)NNC(=O)Cc2ccccc2)n1 | -11.6 | 2.2 | 4.1 | 35.5* | -2.2 | 2.2 | -4.8
CC(C)C(=O)Nc1sc2c(c1C#N)CCCCC2 | 14.9 | 5.3 | -2.0 | 38.2* | 0.4 | -1.1 | -0.9
COC(=O)c1cc2c(c3c4ccccc4n(S(=O)(=O)c4cccc(C)c4)c13)C(=O)N(Cc1ccccc1OC)C2 | . | 4.2 | 1.0 | . | 3.8 | . | .
SMILES | PfGluPho inh | PRMT1 FP inh | MBD2 inh | PfM18AAP inh-1 | UHRF1 binding | PfM18AAP inh-2 | CTSL1 confirm
COc1cc(OC)cc(C(=O)NCc2n[nH]c(=S)n2-c2ccccc2)c1 | 44.6 | 0.1 | -0.7 | 16.2 | 2.0 | . | .
CCOC(=O)C1=C(C)NC(=S)NC1c1ccco1 (stereo not drawn) | 48.8 | 19.7 | -3.4 | 35.1* | 3.6 | -28.4 | 7.2
CCN(CC)c1ccc(NS(=O)(=O)c2ccc(OC)cc2)cc1 | 27.1 | 6.0 | 4.2 | 31.7* | -2.1 | -26.5 | 1.1
CC(C)Nc1nc(NC(C)C)nc(N(C)N)n1 | -11.9 | -2.1 | 2.0 | 48.4* | -0.7 | 39.7* | -4.9
C[C@@H]1CCCCO[C@@H](CN(C)C(=O)Nc2ccccc2)[C@@H](C)CN([C@H](C)CO)C(=O)c2cc(N(C)C)ccc2O1 | 24.6 | -3.9 | -5.0 | . | 1.7 | . | .
Cc1cc(SCC(=O)N/N=C/c2ccc(O)c(O)c2O)c(C)cc1Br | -4.9 | 35.2* | 3.5 | 53.0* | 0.6 | 22.1 | -7.9
COc1cc([N+](=O)[O-])ccc1NC(=O)NNC(=O)c1sccc1C | -16.9 | -2.8 | -1.3 | 52.7* | -3.6 | 44.6* | -1.9
Cn1c(=O)oc2cc(S(=O)(=O)N3CCN(c4cccc(C(F)(F)F)c4)CC3)ccc21 | . | 1.6 | -4.0 | . | -0.3 | . | .
Nn1c(Cc2ccccc2F)n[nH]c1=S | 31.7 | 2.2 | -6.8 | 17.3 | 0.0 | . | .
CC1(C(=O)N2CCC(Oc3cccnc3)CC2)CC1 | . | -0.2 | -0.7 | . | 2.2 | . | .
COc1ccc(-n2c(CNC(=O)COc3ccccc3)n[nH]c2=S)cc1 | 32.1 | 0.0 | 1.9 | 32.7* | -7.5 | 4.0 | -0.6
CCN1CCN(CC(=O)c2ccc(OC)cc2)CC1 | 3.2 | 2.7 | -1.3 | -6.0 | 1.0 | . | .
C[C@@H]1CCC(=O)N(C[C@@H](C)CSc2ccccc2)CC1 | 15.8 | -1.0 | -1.2 | 6.8 | 4.7 | . | .
C[C@@H]1OC(C2CCCCC2)N(C)[C@H]2C[C@H]3c4[nH]c5c(-c6ccc7c(c6)OCO7)cccc5c4CCN3C[C@@H]12 (stereo partly drawn) | . | 0.8 | -0.7 | . | -0.1 | . | .
Cc1ccc(-n2c(O)c(/C=N/n3cnnc3)c3ccccc3c2=O)cc1 | -17.4 | -2.5 | 0.4 | 71.0* | -5.7 | 64.0* | -1.9
Cc1ccc(S(=O)(=O)c2cc3c(=O)n4ccccc4nc3n(CCCN3CCOCC3)c2=N)cc1C | -0.7 | -1.0 | -9.3 | 27.4 | -4.0 | . | .
NC1(N2SC(S)=C3CCCC=C32)CCCCC1 | . | 10.2 | 0.6 | . | -4.4 | . | .
CC1CCCCC12NC(=O)N(CC(=O)Nc1cccnc1)C2=O (stereo not drawn) | -1.9 | 1.4 | 5.5 | . | 0.5 | . | .
N#C/C(=C\c1coc2ccc(O)cc2c1=O)C(=O)Nc1nc2ccccc2s1 | 3.8 | 12.8 | 1.0 | 50.8* | -0.4 | -15.4 | -2.8
Cc1cc(O)c(Oc2cc(C)cc(O)c2O)c(O)c1 | 49.2 | 37.6* | -0.2 | 49.6* | 1.4 | 36.2* | -3.2
NC(=O)NC(=O)C(Nc1ccc(N2CCCCC2)cc1)c1ccccc1 (stereo not drawn) | 31.6 | -0.4 | -8.1 | 40.8* | -4.9 | -35.1 | -4.8
COc1ccc(/C=N/Nc2nc3ccccc3o2)cc1O | 23.2 | 3.2 | -4.4 | 49.8* | -0.9 | -33.0 | 5.4
CC(C)Cn1c2ccccc2c2cc(C(=O)O)ccc21 | -10.8 | 1.3 | 7.3 | 55.0* | 2.4 | -42.6 | 1.0
Cc1ccc(C)c(S(=O)(=O)Nc2ccc3sc(C)nc3c2)c1 | 37.9 | 11.9 | -0.5 | 4.0 | 0.2 | . | .
COC(=O)[C@]12C[C@H](CC(=O)N3CCC(c4ccccc4)CC3)C(=O)N(Cc3ccco3)C1=C[C@H](C(C)C)O[C@@H]2C1CC1 | . | -0.1 | 2.1 | . | -3.0 | . | .
Cc1sc2nc(CSCC(=O)Nc3ccc(C(F)(F)F)cc3)[nH]c(=O)c2c1C | 25.0 | 3.8 | 2.1 | . | -0.3 | . | .

High-throughput results (PubChem)
